Experimental data taken from the supplement of paper PMC10849652.
About 8,800 targets were measured; listed, in parts, are those with a hit and a random draw of the rest. About 0.5% of all pairs of compound and target were hits.

Tests used:
Assay in all cases: log2 fold change, soluble protein after heating vs DMSO (PISA); higher = thermal stabilisation; K562 lysate, 10 uM; active = over 0.2 and 3.5 SD of the protein, either way, in both replicates (recomputed)
[1] = compound: CS(=O)(=O)CCNCc1ccc(-c2ccc3ncnc(Nc4ccc(OCc5cccc(F)c5)c(Cl)c4)c3c2)o1 [lapatinib]
In short: (§1)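 K562 pellets were dounce-homogenised in PBS pH 7.4 containing 1 mM MgCl2, and the crude extract, at 1 mg/mL protein, was exposed to 10 μM compound for 30 min. Aliquots were heated for 3 min across 48°C-58°C, pooled, brought to 0.5% NP-40 at 4°C and spun at 21,000xg for 90 min, with the supernatant taken as soluble protein. TMTpro 16plex LC-MS/MS with equalised channel sums quantified that protein. Values are log-two fold changes in thermal stability relative to solvent controls, taken from duplicates.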

[2] = compound: CS(=O)(=O)N1CCN(Cc2cc3nc(-c4cccc5[nH]ncc45)nc(N4CCOCC4)c3s2)CC1 [pictilisib]
In short: as §1

[3] = compound: C[C@@H](Oc1cc(-c2cnn(C3CCNCC3)c2)cnc1N)c1c(Cl)ccc(F)c1Cl [crizotinib]
In short: as §1

[4] = compound: C[C@H](C1=CC=C(C=C1)C(=O)NC2=C3C=CNC3=NC=C2)N
In short: as §1

[5] = compound: C[C@H](Nc1ncnc2nc[nH]c12)c1cc2cccc(Cl)c2c(=O)n1-c1ccccc1 [duvelisib]
In short: as §1

[6] = compound: Cc1cc(Nc2cc(CN3CCOCC3)c3nc(C)c(Cc4ccc(Cl)cc4F)n3n2)n[nH]1 [gandotinib]
In short: as §1

[7] = compound: Cc1cc(Nc2cc(N3CCN(C)CC3)nc(Sc3ccc(NC(=O)C4CC4)cc3)n2)n[nH]1 [tozasertib]
In short: as §1

[8] = compound: Cc1ccc(-n2nc(C(C)(C)C)cc2NC(=O)Nc2ccc(OCCN3CCOCC3)c3ccccc23)cc1 [doramapimod]
In short: as §1

[9] = compound: Cc1ccc(NC(=O)c2ccc(CN3CC[C@H](N(C)C)C3)c(C(F)(F)F)c2)cc1Nc1nccc(-c2cncnc2)n1 [bafetinib]
In short: as §1

[10] = compound: Cc1cccc(CC(=O)N2CCc3c2ccc(-c2cn(C)c4ncnc(N)c24)c3F)n1
In short: as §1

Measured: log2 fold change

MRPS12 (UniProt O15235)
inactive: [1] 0.006 | [2] -0.024 | [3] -0.019 | [4] 0.003 | [5] -0.022 | [6] -0.022 | [7] 0.048 | [8] 0.03 | [9] 0.036 | [10] -0.003

NUMBL (UniProt Q9Y6R0)
inactive: [1] 0.01 | [2] 0.111 | [3] 0.066 | [4] 0.018 | [5] 0.162 | [6] 0.176 | [7] 0.036 | [8] 0.247 | [9] 0.041 | [10] 0.036

OAT (UniProt P04181)
inactive: [1] -0.02 | [2] 0.021 | [3] -0.034 | [4] -0.066 | [5] -0.025 | [6] 0.063 | [7] 0.01 | [8] -0.029 | [9] 0 | [10] 0.044

NAA38 isoform 2 (UniProt Q9BRA0)
inactive: [1] -0.028 | [2] -0.018 | [3] 0.001 | [5] -0.016 | [6] 0.202 | [7] 0.062 | [8] -0.088 | [9] -0.041
active: [4] -0.382 | [10] 0.244

MTFP1 (UniProt Q9UDX5)
active: [4] -0.364
inactive: [1] 0.026 | [2] 0.017 | [3] 0.097 | [5] -0.01 | [6] 0.059 | [7] 0.006 | [8] -0.043 | [9] 0.01 | [10] 0.067

NUMB (UniProt P49757)
UniProt P49757, sequence (P49757 whole entry, looked up): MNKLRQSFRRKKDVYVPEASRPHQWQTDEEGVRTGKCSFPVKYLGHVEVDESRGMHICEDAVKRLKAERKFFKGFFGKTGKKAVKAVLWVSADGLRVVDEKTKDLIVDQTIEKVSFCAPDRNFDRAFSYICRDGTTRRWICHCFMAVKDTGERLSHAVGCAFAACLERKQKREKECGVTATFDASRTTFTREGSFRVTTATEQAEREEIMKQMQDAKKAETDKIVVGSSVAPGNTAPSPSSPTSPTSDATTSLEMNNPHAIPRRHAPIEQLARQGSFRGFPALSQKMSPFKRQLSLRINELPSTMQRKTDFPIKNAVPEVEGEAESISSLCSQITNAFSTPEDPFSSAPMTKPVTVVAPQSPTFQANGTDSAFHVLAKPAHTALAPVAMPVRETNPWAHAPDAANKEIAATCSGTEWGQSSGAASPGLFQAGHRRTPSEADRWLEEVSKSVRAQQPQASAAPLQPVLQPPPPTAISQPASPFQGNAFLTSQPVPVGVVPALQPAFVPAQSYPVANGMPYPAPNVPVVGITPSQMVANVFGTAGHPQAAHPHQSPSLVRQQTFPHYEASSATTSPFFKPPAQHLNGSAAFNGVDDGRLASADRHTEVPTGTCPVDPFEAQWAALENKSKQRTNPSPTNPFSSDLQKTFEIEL
inactive: [1] 0.033 | [2] 0.023 | [3] 0.02 | [4] -0.057 | [5] 0.029 | [6] 0.097 | [7] 0.047 | [8] 0.125 | [9] -0.069 | [10] 0.038

PARD3 (UniProt Q8TEW0)
inactive: [1] -0.143 | [2] -0.155 | [3] -0.096 | [4] 0.014 | [5] -0.102 | [6] 0.122 | [7] 0.064 | [8] -0.058 | [9] -0.054 | [10] 0.069

NDC1 (UniProt Q9BTX1)
UniProt Q9BTX1, sequence (Q9BTX1 whole entry, looked up): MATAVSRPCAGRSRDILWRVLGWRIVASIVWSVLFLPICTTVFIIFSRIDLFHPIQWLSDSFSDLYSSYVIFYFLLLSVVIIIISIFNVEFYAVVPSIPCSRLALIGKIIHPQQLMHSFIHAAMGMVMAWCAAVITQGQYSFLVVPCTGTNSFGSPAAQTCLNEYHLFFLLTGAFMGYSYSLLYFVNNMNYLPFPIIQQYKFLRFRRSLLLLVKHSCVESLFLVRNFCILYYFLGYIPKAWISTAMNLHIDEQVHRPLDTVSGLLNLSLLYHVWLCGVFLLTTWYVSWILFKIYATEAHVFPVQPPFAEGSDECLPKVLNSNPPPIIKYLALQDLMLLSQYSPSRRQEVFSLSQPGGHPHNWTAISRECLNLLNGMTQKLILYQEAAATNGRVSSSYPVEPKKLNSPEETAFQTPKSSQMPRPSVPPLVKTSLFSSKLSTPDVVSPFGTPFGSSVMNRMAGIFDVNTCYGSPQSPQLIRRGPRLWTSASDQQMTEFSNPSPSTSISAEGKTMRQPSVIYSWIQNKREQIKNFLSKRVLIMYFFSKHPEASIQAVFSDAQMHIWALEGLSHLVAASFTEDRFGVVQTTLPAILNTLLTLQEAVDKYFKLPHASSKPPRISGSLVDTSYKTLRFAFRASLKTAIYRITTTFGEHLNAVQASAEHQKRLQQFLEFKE
active: [4] -0.333 | [10] 0.296
inactive: [1] -0.087 | [2] -0.012 | [3] -0.027 | [5] -0.044 | [6] 0.185 | [7] -0.01 | [8] -0.001 | [9] -0.066

N6AMT1 (UniProt Q9Y5N5)
active: [4] 0.34
inactive: [1] -0.018 | [2] -0.038 | [3] -0.02 | [5] -0.017 | [6] -0.033 | [7] 0.008 | [8] 0.014 | [9] -0.109 | [10] -0.098

NMT1 (UniProt P30419)
inactive: [1] 0.02 | [2] 0.005 | [3] -0.006 | [4] 0.016 | [5] -0.023 | [6] -0.021 | [7] 0.012 | [8] -0.015 | [9] 0.09 | [10] -0.034

NUCB2 (UniProt P80303)
UniProt P80303, sequence (P80303 whole entry, looked up): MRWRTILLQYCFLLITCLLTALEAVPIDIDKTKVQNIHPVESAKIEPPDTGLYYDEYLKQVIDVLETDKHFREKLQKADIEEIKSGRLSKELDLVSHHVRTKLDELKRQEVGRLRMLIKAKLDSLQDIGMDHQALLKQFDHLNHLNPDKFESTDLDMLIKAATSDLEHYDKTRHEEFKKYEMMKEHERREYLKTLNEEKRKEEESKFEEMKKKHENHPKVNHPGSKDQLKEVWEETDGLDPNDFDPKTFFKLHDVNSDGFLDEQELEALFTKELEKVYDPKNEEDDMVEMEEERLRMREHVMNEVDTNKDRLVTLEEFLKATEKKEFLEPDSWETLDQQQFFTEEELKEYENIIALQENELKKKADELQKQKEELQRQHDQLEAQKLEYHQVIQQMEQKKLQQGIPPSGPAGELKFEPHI
inactive: [1] -0.006 | [2] -0.006 | [3] 0.041 | [5] 0.008 | [6] -0.044 | [7] 0.003 | [8] -0.024 | [9] -0.022 | [10] -0.126
active: [4] 0.253

NUSAP1 (UniProt Q9BXS6)
UniProt Q9BXS6, sequence (Q9BXS6 whole entry, looked up): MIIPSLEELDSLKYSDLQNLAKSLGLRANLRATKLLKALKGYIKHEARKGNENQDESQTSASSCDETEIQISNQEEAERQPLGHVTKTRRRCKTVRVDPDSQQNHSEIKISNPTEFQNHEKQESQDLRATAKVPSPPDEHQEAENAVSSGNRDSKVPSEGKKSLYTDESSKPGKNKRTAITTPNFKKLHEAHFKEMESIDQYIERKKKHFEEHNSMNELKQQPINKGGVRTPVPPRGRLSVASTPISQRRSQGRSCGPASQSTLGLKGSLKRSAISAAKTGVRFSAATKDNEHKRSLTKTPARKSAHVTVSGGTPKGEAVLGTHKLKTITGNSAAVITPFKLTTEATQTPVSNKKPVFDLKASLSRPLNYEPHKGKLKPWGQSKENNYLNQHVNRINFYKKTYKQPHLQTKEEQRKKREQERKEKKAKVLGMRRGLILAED
inactive: [1] -0.004 | [2] -0.018 | [3] 0.045 | [5] -0.022 | [6] 0.141 | [7] -0.001 | [8] -0.011 | [9] 0.008
active: [4] -0.334 | [10] 0.217

NF1 (UniProt P21359)
UniProt P21359, sequence (P21359 whole entry, looked up): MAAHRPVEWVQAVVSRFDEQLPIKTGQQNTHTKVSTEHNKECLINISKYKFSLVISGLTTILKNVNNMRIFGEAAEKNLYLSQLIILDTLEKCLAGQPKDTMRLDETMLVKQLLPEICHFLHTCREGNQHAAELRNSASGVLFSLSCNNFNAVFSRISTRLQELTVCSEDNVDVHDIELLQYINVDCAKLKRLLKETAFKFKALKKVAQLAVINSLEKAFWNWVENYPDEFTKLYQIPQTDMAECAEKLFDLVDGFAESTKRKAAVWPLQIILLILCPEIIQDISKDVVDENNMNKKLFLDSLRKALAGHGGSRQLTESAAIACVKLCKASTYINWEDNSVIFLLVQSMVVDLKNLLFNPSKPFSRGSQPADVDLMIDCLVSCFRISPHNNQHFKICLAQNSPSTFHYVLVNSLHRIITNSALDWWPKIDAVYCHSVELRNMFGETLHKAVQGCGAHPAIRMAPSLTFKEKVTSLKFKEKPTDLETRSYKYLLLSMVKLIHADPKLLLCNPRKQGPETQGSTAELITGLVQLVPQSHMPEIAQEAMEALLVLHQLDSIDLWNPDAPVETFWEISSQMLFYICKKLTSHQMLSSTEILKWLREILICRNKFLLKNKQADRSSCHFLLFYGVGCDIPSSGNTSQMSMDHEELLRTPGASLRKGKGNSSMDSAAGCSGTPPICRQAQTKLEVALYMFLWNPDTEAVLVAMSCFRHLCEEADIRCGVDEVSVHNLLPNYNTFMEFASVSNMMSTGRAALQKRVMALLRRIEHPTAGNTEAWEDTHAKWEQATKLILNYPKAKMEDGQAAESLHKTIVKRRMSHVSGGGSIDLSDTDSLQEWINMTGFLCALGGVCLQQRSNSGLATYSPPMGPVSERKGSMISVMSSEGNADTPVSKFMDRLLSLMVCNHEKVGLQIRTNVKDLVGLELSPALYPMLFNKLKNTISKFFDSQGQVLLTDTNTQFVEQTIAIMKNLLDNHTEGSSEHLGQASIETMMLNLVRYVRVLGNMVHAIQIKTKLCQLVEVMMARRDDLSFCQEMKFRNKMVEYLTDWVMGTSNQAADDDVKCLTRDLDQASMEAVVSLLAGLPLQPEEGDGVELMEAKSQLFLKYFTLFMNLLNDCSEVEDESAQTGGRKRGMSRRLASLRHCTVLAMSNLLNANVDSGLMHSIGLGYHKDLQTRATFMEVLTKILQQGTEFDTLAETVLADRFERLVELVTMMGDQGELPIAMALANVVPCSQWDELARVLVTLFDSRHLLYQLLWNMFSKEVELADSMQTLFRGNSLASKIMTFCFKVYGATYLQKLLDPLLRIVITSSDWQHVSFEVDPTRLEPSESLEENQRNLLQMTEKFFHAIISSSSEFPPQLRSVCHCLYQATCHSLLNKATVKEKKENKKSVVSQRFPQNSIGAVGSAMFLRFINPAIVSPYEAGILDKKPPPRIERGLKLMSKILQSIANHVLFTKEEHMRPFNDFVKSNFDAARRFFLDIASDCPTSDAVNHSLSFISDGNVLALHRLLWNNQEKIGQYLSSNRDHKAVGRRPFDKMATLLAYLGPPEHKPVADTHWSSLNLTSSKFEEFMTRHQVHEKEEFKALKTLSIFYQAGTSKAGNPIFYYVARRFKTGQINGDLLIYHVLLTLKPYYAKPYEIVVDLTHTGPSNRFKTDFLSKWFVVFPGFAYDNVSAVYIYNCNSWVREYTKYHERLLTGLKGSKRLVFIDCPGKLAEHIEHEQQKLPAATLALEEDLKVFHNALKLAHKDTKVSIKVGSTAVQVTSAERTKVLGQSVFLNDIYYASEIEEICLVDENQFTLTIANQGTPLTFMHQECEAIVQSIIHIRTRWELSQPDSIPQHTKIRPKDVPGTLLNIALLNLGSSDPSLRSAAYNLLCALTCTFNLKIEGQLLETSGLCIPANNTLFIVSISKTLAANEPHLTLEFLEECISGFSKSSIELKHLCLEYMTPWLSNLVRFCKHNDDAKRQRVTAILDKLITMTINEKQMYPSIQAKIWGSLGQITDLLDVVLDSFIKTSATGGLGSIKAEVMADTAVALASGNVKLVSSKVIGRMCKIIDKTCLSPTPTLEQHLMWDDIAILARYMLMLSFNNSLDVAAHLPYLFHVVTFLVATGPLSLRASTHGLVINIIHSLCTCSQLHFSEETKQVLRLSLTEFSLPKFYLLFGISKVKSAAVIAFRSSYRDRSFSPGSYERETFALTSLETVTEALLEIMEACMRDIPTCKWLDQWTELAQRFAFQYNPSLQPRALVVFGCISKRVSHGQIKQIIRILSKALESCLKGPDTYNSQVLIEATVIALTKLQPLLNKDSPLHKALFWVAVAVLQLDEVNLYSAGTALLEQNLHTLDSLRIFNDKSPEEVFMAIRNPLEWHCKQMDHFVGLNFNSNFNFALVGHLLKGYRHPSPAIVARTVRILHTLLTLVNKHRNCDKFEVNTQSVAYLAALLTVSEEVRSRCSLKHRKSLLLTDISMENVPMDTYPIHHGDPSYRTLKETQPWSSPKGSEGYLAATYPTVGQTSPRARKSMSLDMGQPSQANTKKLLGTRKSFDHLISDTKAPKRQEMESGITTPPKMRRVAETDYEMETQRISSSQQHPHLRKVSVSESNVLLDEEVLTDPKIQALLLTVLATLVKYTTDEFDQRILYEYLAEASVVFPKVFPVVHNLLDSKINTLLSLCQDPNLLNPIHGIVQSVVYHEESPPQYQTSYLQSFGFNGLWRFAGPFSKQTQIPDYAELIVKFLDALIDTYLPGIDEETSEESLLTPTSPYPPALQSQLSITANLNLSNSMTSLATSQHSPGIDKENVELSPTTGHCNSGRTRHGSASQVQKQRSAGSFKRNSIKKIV
inactive: [1] -0.034 | [2] -0.022 | [3] -0.075 | [4] -0.031 | [5] -0.001 | [6] -0.108 | [7] -0.014 | [8] -0.009 | [9] -0.041 | [10] 0.049
